# Laboratory results taken from PubChem BioAssay AID652010 (The Scripps Research Institute Molecular Screening Center, 2013).
# Out of some 370,000 compounds screened, about 4,100 (1.1%) were called active.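 Rule for the calls: active = inhibition above the mean over all tested compounds plus 3 SD (cut at about 3.6% in these data); inactive = the rest.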 This excerpt belongs to a sample that is enriched for actives.
# Assay: relief of DAX-1 repression of SF-1 activity – cell-based, luminescence, SF-1 (NR5A1), full-length DAX-1, primary screen (AID 652010);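 note: 0% = DAX-1 cells with DMSO and 100% = cells lacking DAX-1 with DMSO; higher inhibition means more luminescence from relief of DAX-1 repression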
# Details: HEK293T StAR-luciferase reporter, SF-1/DAX-1 repression relief; at 6.8 µM; hits give high values
row,SMILES,inhibition
1,CCOC(=O)[C@]12CCCCC/C=C\1N(Cc1ccc(OC)cc1)C(=O)[C@H]2CC(=O)NCCCN1CCCC1=O,0.28% (inactive)
2,O=C(NN=CC=Cc1ccccc1)C(O)C(O)C(=O)NN=CC=Cc1ccccc1 (centres undefined),0.1% (inactive)
3,COc1ccc(N2CCN(CCNS(=O)(=O)c3ccc([N+](=O)[O-])cc3)CC2)cc1,-1.45% (inactive)
4,Cc1ccc2c(c1)C1CN(C)CCC1N2S(=O)(=O)c1ccc(Oc2ccc([N+](=O)[O-])cc2)cc1 (centres undefined),-0.52% (inactive)
5,O=C(NCc1cccs1)c1ccc2c(c1)ncn2C1CCCC1,0.35% (inactive)
6,COc1ccc(/C=C/C(=O)OCC(=O)NC2CCCCCC2)cc1OC,2.29% (inactive)
7,C=CCn1c(SCC(=O)NCCCO)nc2sc3c(c2c1=O)CCC3,0.03% (inactive)
8,CC(C)N(Cc1nnc(-c2ccc(Cl)cc2)o1)C(=O)C1=COCCO1,-1.6% (inactive)
9,Cc1cnc(C(=O)OCC(=O)NCCCc2ccccc2)cn1,1.25% (inactive)
10,COc1ccc(C(=NN)c2ccc(OC)cc2)cc1,0.31% (inactive)
11,Cc1ccc(S(=O)(=O)N2CCN(C(=O)COC(=O)CNC(=O)c3ccc(C(C)(C)C)cc3)CC2)c(C)c1,-0.26% (inactive)
12,O=C1CCC2(CCC(c3ccc(Cl)cc3)CC2)N1CCO (centres undefined),-1.36% (inactive)
13,Cc1ccnc(NC(=O)CCCOc2ccccc2)c1,0.57% (inactive)
14,C/C(Cc1ccccc1)=N\NC(=O)CNC(=O)c1ccc2c(c1)OCCO2,0.38% (inactive)
15,O=C(COc1ccc(-c2ccccc2)cc1)NN=C1CCCC1,-1.32% (inactive)
16,COc1ccc(C(=O)NCCSc2ccccc2C)cc1,2.33% (inactive)
17,Cc1cc(Br)cn2c(Cc3ccccc3C(F)(F)F)c(-c3ccc(C#N)cc3)nc12,-0.14% (inactive)
18,O=C(NCC1(N2CCCCC2)CCCCC1)c1ccc(NS(=O)(=O)c2ccc(F)cc2)cc1,10.6% (active)
19,O=C(O)CC(Cc1ccccc1)C(=O)Nc1ccc([N+](=O)[O-])cc1 (centres undefined),-0.05% (inactive)
20,Cc1ccc(S(=O)(=O)NCC(=O)Nc2ccc3c(c2)OCCO3)cc1,-0.38% (inactive)
21,O=C(NN=Cc1ccco1)C(=O)Nc1ccc(Cl)c([N+](=O)[O-])c1,0.2% (inactive)
22,Cc1nn(C(=O)c2ccoc2C)c(N)c1-c1ccccc1,3.82% (active)
23,COC(=O)C1CN(CC(C)C)CCS(=O)(=O)N1Cc1ccc(C)cc1 (centres undefined),-0.97% (inactive)

row,SMILES,inhibition
1,Cc1ccc(NC(=S)Nc2ncccc2C)c(C)c1,4.16% (active)
2,CS(=O)(=O)N(CC(=O)Nc1ccc(F)cc1)C1CCCCC1,-0.02% (inactive)
3,Cc1ccc(NC(=O)c2cc(C)nn2-c2ccccc2)c(C)c1,-0.54% (inactive)
4,CC(C)Cc1cc(C(=O)NCCc2ccccc2)no1,4.87% (active)
5,CCOc1cc(/C=N/O)ccc1OCc1ccccc1F,0.47% (inactive)
6,CC(c1nnc(SCC(=O)Nc2sccc2C#N)n1-c1ccc(Cl)cc1)N(C)C (centres undefined),0.06% (inactive)
7,COc1cccc(CNC(=O)CNS(=O)(=O)c2ccc3nc(C)sc3c2)c1OC,-0.3% (inactive)
8,O=C(Nc1cccc(F)c1)c1coc(=O)c(Br)c1,0.24% (inactive)
9,CSc1ccc(C=Nn2c(-c3ccc(F)cc3)n[nH]c2=S)cc1,-1.55% (inactive)
10,Cc1ccc(-n2c(SCC(=O)Nc3ccc(S(=O)(=O)Nc4nccs4)cc3)nnc2-c2ccncc2)cc1,-0.77% (inactive)
11,Cc1ccc(NC(=O)c2oc3ccccc3c2C)c([N+](=O)[O-])c1,0.06% (inactive)
12,O=C(NCC1CCCO1)c1ccc(S(=O)(=O)Nc2ccc(F)cc2)cc1 (centres undefined),0.67% (inactive)
13,O=C(Nc1ncccc1O)c1ccc(C(=O)c2ccccc2)cc1,69.9% (active)
14,O=C(NCCc1ccccc1)c1c[nH]c2ccc(F)cc2c1=O,-0.4% (inactive)
15,CCc1ccc2oc(-c3ccc(N)cc3)nc2c1,5.85% (active)
16,CCOC(=O)N1CCN(C(=O)c2ccc3nc4cc(Cl)ccc4c(=O)n3c2)CC1,-1.01% (inactive)
17,CCN(CC)S(=O)(=O)c1cccc(NC(=O)c2ccc(S(=O)(=O)N3CCCC3)cc2)c1,-3.89% (inactive)
18,Cc1ccc(/C=N/NC(=O)c2sccc2OCc2ccc(F)cc2)cc1,-0.5% (inactive)
19,COc1ccc(C(=O)CSc2nnc(NC(=O)C3CC(=O)N(c4cccc(OC)c4)C3)s2)cc1 (centres undefined),-0.22% (inactive)
20,COc1ccc(CSc2nnc(-c3cccc(C)c3)n2C)cc1,-0.99% (inactive)
21,CCOC(=O)C1CCCN(C(=O)c2cc(-c3cccs3)oc2C)CC1 (centres undefined),-0.69% (inactive)
22,CCOc1cccc(/C=C/c2ccc3ccccc3n2)c1OC(C)=O,5.71% (active)
23,Cc1ccc(C(=O)Nc2ccn(C)n2)cc1,4.06% (active)

row,SMILES,inhibition
1,COc1ccc(N/N=C2/CCCCC2=O)cc1,4.31% (active)
2,CCOc1ccc(NC(=O)N(CCC(C)C)C(C)c2ccco2)cc1 (centres undefined),-0.03% (inactive)
3,CCOc1ccc2nc(C(=O)N3CCCC(C)C3)sc2c1 (centres undefined),4.1% (active)
4,C/C(=N/NC(=O)c1ccn(C)n1)c1ccncc1,-0.02% (inactive)
5,COCCCNC(=O)CN1C(=O)CSc2ccc(S(=O)(=O)N3CCOCC3)cc21,0.4% (inactive)
6,Cc1ccccc1OCC(=O)Nc1ccc(N2CCN(C(=O)C(C)C)CC2)c(Cl)c1,-2.45% (inactive)
7,Cc1sc2nc(SCC(=O)c3ccc(O)c(O)c3)n(Cc3ccco3)c(=O)c2c1C,-0.17% (inactive)
8,Cc1ccc(NC(=S)NNC(=O)CSc2nnc(SCc3ccccc3Cl)s2)cc1,-0.55% (inactive)
9,O=c1c2ccccc2nc2n1C(CSc1ccc(Cl)cc1)CN2 (centres undefined),0.41% (inactive)
10,Cc1nnc(SC(C)C(=O)Nc2ccc(S(=O)(=O)NC3CCCCC3)cc2)s1 (centres undefined),0.57% (inactive)
11,Cc1csc(SCC(=O)Nc2sccc2C#N)n1,10.3% (active)
12,CN(C)CCN(C(=O)C1=COCCO1)c1nc2ccc(Cl)cc2s1,4.61% (active)
13,O=C(CC1C(=O)NCCN1Cc1ccc(-c2ccccc2)cc1)NCC1CCOCC1 (centres undefined),-0.29% (inactive)
14,CCCCOc1ccc(-c2nnc(-c3ccco3)o2)cc1,4.13% (active)
15,O=C(Nc1ccc2c(c1)OCCO2)C1CCCC1,-6.25% (inactive)
16,Cc1ccc(-n2c(SCC(=O)Nc3ccc(S(=O)(=O)Nc4nccs4)cc3)nnc2-c2ccccn2)cc1,0.28% (inactive)
17,N/C(=N\OC(=O)CCC1CCCCC1)c1ccccn1,4.25% (active)
18,Brc1ccc2nc(-c3ccccc3)c(Cc3ccccc3)n2c1,0.67% (inactive)
19,O=C(NCCCc1ccccc1)c1cc(COc2c(F)cccc2F)on1,1.02% (inactive)
20,O=S1(=O)c2ccc(Br)cc2OC[C@@H](Cc2ccccc2)N1Cc1cn(Cc2ccco2)nn1,-0.91% (inactive)
21,COCc1cc(N2CCN(C(=O)OC(C)(C)C)C[C@@H]2C)ccc1N1CCN(Cc2ccccc2)[C@H](C)C1,-0.7% (inactive)
22,O=C(NCC1(N2CCCCC2)CCCCC1)c1cccc(S(=O)(=O)Nc2ccccc2Cl)c1,3.28% (inactive)
23,CN(CCNC(=O)c1cc2c(-c3ccccc3F)nn(C)c2s1)C1CCCCC1,0.74% (inactive)

row,SMILES,inhibition
1,O=c1oc(/C=C/c2ccccc2)nc2ccccc12,5.78% (active)
2,CCOc1ccc(-n2c(SCC(=O)Nc3cc(C)c(NC(=O)c4ccccc4)cc3OC)nnc2-c2cccc(Cl)c2)cc1,-2.96% (inactive)
3,CN(CCO)c1cccc2c1S(=O)(=O)N(Cc1cn(Cc3ccc(C(F)(F)F)cc3)nn1)Cc1ccccc1O2,-1.1% (inactive)
4,CSc1ncnc2c1ncn2CCCNCc1cccs1,0.19% (inactive)
5,N#CCC[C@H]1CC[C@]2(CCCN(Cc3ccc(Cl)cc3)C2)O1,0.06% (inactive)
6,N/C(=N\OC(=O)CC1CCCCC1)c1ccccc1,-0.16% (inactive)
7,COc1ccccc1C(=O)NCCC(=O)NCC(c1ccco1)N1CCCCC1 (centres undefined),0.45% (inactive)
8,COc1cc(NC(=O)c2ccc(-c3csc(C)n3)cc2)c(OC)cc1Cl,0.05% (inactive)
9,COP(=O)(O)CNC(=O)OCc1ccccc1,-0.36% (inactive)
10,O=C(Nc1ccccc1C(=O)N1CCOCC1)c1ccc(Cl)cc1,-0.37% (inactive)
11,COC(=O)C1CN(Cc2ccc(F)cc2)CCS(=O)(=O)N1Cc1ccc(Cl)cc1 (centres undefined),-1.11% (inactive)
12,O=S(=O)(Nc1cccc(-c2ccc(N3CCOCC3)nn2)c1)c1ccc(Cl)c(Cl)c1,0.25% (inactive)
13,Cc1ccccc1NC(=O)Cn1nnc(-c2ccccc2F)n1,-0.11% (inactive)
14,Clc1ccccc1-c1cc(COc2ccc3ccccc3c2)no1,0.4% (inactive)
15,COc1ccc2cc(C(=O)C3CCCN(C(=O)c4sc(C)nc4C)C3)ccc2c1 (centres undefined),0.57% (inactive)
16,CC(C)(CNC(=O)c1ccc(Cl)c(S(=O)(=O)N2CCc3ccccc3C2)c1)N1CCOCC1,-2.85% (inactive)
17,COc1ccc(CNC(=O)COc2ccccc2C(=O)c2cnn(-c3ccccc3)c2)cc1OC,4% (active)
18,CN(C)S(=O)(=O)c1cccc(C(=O)N/N=C\c2ccco2)c1,0.25% (inactive)
19,O=C(CSCc1ccccc1)N1CCc2ccccc21,3.64% (active)
20,CC1CC(C)CN(CCCNC(=O)c2csc3c2CCCCC3)C1 (centres undefined),0.43% (inactive)
